CtBP-E1A inh: CtBP/E1A binding inhibition; activity change, % (no concentration beside the values); AlphaScreen GST-E1A/His-CtBP binding, 1536-well; hits give low values; AID 651724; actives 0.49% (n = 340,000); in the data active = activity change below about -65%; inconclusive = mostly about -30% to -63%; note: % is set by controls: 0 for no effect and ±100 for the full control effect
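GST-E1A and His-tagged CtBP (125 nM each as 5X stock) were preincubated with pin-transferred compound for 2 h at 37 °C in the dark, then glutathione donor and nickel acceptor beads were added for 1 h before AlphaScreen reading.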
HP1b binding inh: blocks HP1-beta chromodomain binding to methylated histone tails | AlphaScreen HP1-beta / biotin-H3K9me3 peptide binding | Potency, µM (top dose mostly 114 µM), inactives show top-dose activity change, negative = inhibition, hits mostly inhibitors | actives 0.56% (n = 390,000) | AID 540317; note: potency is the fitted concentration of half-maximal effect; nearly all actives have a fitted effect of over 70% in size
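Compound inhibition of the preformed complex between 50 nM HP1-beta and 50 nM biotinylated H3K9me3 peptide was read by AlphaScreen. Buffer was PBS pH 7.4 with 0.01% Tween-20. Incubations ran 30 min at room temperature, with 10 ug/mL donor/acceptor beads.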
BAZ2B block: BAZ2B (human) inhibition; actives 4.4% (n = 360,000); AID 504333; AlphaScreen BAZ2B-H3K14Ac peptide displacement; Potency, µM (series often up to 114 µM), for the others: at the highest dose activity change, negative = inhibition, usual class: inhibitors; note: potency is the fitted concentration of half-maximal effect; % is set by controls: 0 for no effect and ±100 for the full control effect; nearly all actives have a fitted effect of over 60% in size
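AlphaScreen luminescence quantifies BAZ2B engagement of H3K14Ac peptide; the protein and biotinylated peptide are both at 50 nM final, buffer PBS pH 7.4 with 0.01% Tween-20, all steps at room temperature.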
G9a inh: inhibitors of human histone lysine methyltransferase G9a; Potency, µM (top dose mostly 102 µM), for the others: at the highest dose activity, negative = inhibition, actives largely listed as inhibitors; G9a H3K9 monomethylation, AlphaScreen, 2 h; Q96KQ7; AID 504332; actives 8.8% (n = 350,000); note: potency is the fitted concentration of half-maximal effect; % is set by controls: 0 for no effect and ±100 for the full control effect; nearly all actives have a fitted effect of over 75% in size
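Enzyme 20 nM + cpd, 15 min RT; add b-H3K9 pep 500 nM / SAM 20 uM; 2 h RT; anti-H3K9me1 Ab 0.5 ug/mL + SA donor / anti-rabbit acceptor beads 20 ug/mL each, 10 min; AlphaScreen read.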
Six1-Eya2 inh: blocks human Six1 binding to Eya2. Q15475+O00167. AlphaScreen GST-Six1/His-Eya2 binding, biochemical; hits give low values. activity change, % (concentration not given with the values). actives 0.56% (n = 360,000); in the data active = activity change below about -65%; inconclusive = mostly about -30% to -63%; note: % is set by controls: 0 for no effect and ±100 for the full control effect
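AlphaScreen luminescence read after one hour at 37 °C in darkness. Pin-transferred compounds met GST-Six1 and His-Eya2 protein (5X stock 250 nM/500 nM) plus glutathione donor and Ni-chelate acceptor beads (5X, 50 ug/mL).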
JMJD2A Tudor: JMJD2A Tudor domain (human) inhibition. O75164. AlphaScreen JMJD2A-Tudor / H3K4me3 peptide binding. Potency, µM (titrated, usually from 114 µM), for the others: top-dose activity change, negative = inhibition, hits mostly inhibitors. actives 4.4% (n = 390,000); note: potency is the fitted concentration of half-maximal effect; % is set by controls: 0 for no effect and ±100 for the full control effect; nearly all actives have a fitted effect of over 50% in size
An asterisk follows results filed as active; u = inconclusive; x = no result given; ! = not active in a repeat; [ ] = another dose, or the depositor's remark. Sampled rows, rich in hits. Any-hit rate of the full collection: about 10%. Unless noted, calls come from the whole dose curve; as a rule, active = well fitted inhibition curve with a large enough effect; inconclusive = small, poorly fitted or top-dose-only effect; inactive = no such curve, though single readings can be large or run the other way.

SMILES	CtBP-E1A inh	HP1b binding inh	BAZ2B block	G9a inh	Six1-Eya2 inh	JMJD2A Tudor
COc1ccccc1/C=C/C(=C1/C(=O)N(c2ccccc2)N=C1C)c1ccc(C)cc1	0	2.5µM*	2.8µM*	u	-6	2.8µM*
CC(C)c1ccc(/C=C(\NC(=O)c2ccccc2)C(=O)NCCN2CCOCC2)cc1	x	x	0%	12%	x	x
COc1cccc(N=C2C(=O)N3CCCc4cccc2c43)c1	-2	-22%	-37%	u	9	-31%
O=C(OCc1ccc([N+](=O)[O-])cc1)c1ccc2ccccc2n1	4	0%	-9%	u	5	-2%
C=CCOc1cccc(C2/C(=C(/O)c3ccc(Cl)cc3)C(=O)C(=O)N2CCN2CCOCC2)c1 (centres undefined)	-1	u	-7%	18µM*	-1	-24%[57.1 µM]
Cc1ccccc1OCC(O)Cn1c(Br)nc2c1c(=O)[nH]c(=O)n2C (centres undefined)	-7	42%	0%	25%	7	-11%
CC1=CC(C)(C)Nc2ccc(Cc3ccc4c(c3)C(C)=CC(C)(C)N4)cc21	x	u	14µM*	10µM*	u	18µM*
COc1ccc(N=C(NN)c2ccc3ccccc3n2)cc1	1	-12%	u	8.9µM*	-8	-26%
COc1cc(C(=O)NCc2nnc(SCC(=O)Nc3nccs3)o2)cc(OC)c1OC	-78*	36%	45µM*	-3%	-84*	u
Cc1ccc(-n2nc(C)c3c(C(=O)NCCc4ccccc4)cc(C)nc32)cc1	x	3%	13%[57.1 µM]	-3%[59 µM]	x	-14%
c1cc(-c2sc(-c3ccncc3)c(-c3ccncc3)c2-c2ccncc2)ccn1	2	15%	u	u	3	u
Cc1ccc(O)c(N=Nc2ccccc2)n1	-23	-25%	x	11µM*!	-1	u
N#CCCn1c(=O)c(-c2ccc(Cl)cc2)nc2cnc(Oc3cccc(Cl)c3)nc21	x	x	x	-1%[12.7 µM]	x	x
CCOC(=O)c1nn(-c2ccc(F)cc2)c(=O)c(C#N)c1C	-20	10%	-2%	x	-11	-7%
Cc1ccc(Cl)c2c1NC(=O)C2(O)CC(=O)c1ccc(F)cc1 (centres undefined)	3	9%	2%	-12%[59 µM]	1	-14%
Nc1ccc2c(c1)Cc1cc(N)c(Cl)cc1-2	-24	u	x	x	-18	45µM*
O=C(NNc1cccc(Cl)n1)c1ccccc1CC[N+](=O)[O-]	7	-14%	2%	-1%	3	22µM*
O=S(=O)(c1ccc(NC(=S)NN=C(Cc2ccccc2)Cc2ccccc2)cc1)N1CCOCC1	x	-20%	50µM*	x	-2	-9%[11.4 µM]
COc1cccc(NC(=O)CCc2c(C)nc3nc(CNC(=O)c4cccc(F)c4)nn3c2C)c1	-76*	27%	-7%	8%[0.0925 µM]	u	-16%
Nc1nc(-c2ccc3c(c2)OCCO3)cs1	-1	0%	x	u	-10	-35%
COc1cc(NC(=O)c2cc(OC)c(OC)c(OC)c2)ccc1NC(=O)c1cccs1	6	19%	-14%	22%	-14	-10%
Cc1ccccc1-c1nccc(NCCN2CCOCC2)n1	x	x	x	1%[0.501 µM]	x	x
O=C(O)c1ccc(N/N=C/c2cccc3cccnc23)cc1	14	87%	71µM*	x	6	-5%[11.4 µM]
C[C@H]1CC2[C@@H]3CCC4=CC(=O)C=C[C@]4(C)[C@@]3(F)[C@@H](O)C[C@]2(C)[C@@]1(O)C(=O)CO (some centres undefined)	x	x	x	29%[12.7 µM]	x	x
C/C(=C\c1ccccc1)CN1CCN(C(C)C)C(CCO)C1 (centres undefined)	-2	25%	-8%	4%	2	-8%
SMILES	CtBP-E1A inh	HP1b binding inh	BAZ2B block	G9a inh	Six1-Eya2 inh	JMJD2A Tudor
CCCCOc1ccc(C(=O)NCC(=O)N(C)CC(=O)Nc2ccc(N3CCOCC3)cc2)cc1	5	-11%	-2%	25µM*	-5	-31%
Cc1cc(C)nc(SCC(=O)NNS(=O)(=O)c2ccc(C#N)cc2)n1	9	u	56µM*	7.9µM*	1	45µM*
COc1cc2c(cc1OC)CN(C(=O)/C=C/c1ccccc1[N+](=O)[O-])CC2	-10	-2%	u	u	-14	-28%
CCOc1ccccc1CNC(=O)c1cccn1-c1nnc(N2CCCCC2)s1	x	-3%	-26%	-18%[59 µM]	x	-27%
c1ccc(-c2nnc(SCc3nnc(-c4cccs4)o3)o2)cc1	4	26%	50µM*	u	-6	-12%
CC(C)CC(=O)NC(=S)NNC(=O)c1ccc([N+](=O)[O-])cc1	-15	-3%	3%	20µM*	-11	u
Brc1ccc2[nH]c3nc(SCCN4CCOCC4)nnc3c2c1	-17	6%	-12%	40µM*	-13	79µM*!
CCc1ccc2c(c1)c(N=NC1=NC(=O)CS1)c(O)n2C	-1	-9%	u	13µM*	6	-33%
NC(=O)C[C@H]1NC(=O)[C@H](CCC(=O)O)NC(=O)c2cc([N+](=O)[O-])cc(I)c2NCCC[C@@H](C(N)=O)NC1=O	1	41%	u	45µM*	-4	-19%
Cc1cccc(C)c1NC(=O)C1(C)CN(S(C)(=O)=O)CC(=O)N1CCc1ccc(O)cc1 (centres undefined)	-7	x	x	x	1	x
CCN1CCc2nc(N)sc2C1	-4	-20%	-15%	13µM*	-6	3%
CCc1ccc(/C=C2/Sc3ccccc3N(CC(=O)NCCCN3CCOCC3)C2=O)cc1	x	-9%[57 µM]	35µM*	-12%	-9	u
CCn1c(Cl)c(C=O)s/c1=N\S(=O)(=O)c1ccccc1	-3	-5%	17%	45µM*	-19	-24%[11.4 µM]
CCCC1(C)C(C#N)C(=O)NC(=O)C1C#N (centres undefined)	3	22%[57 µM]	x	x	-2	2%
O=C(Cc1ccccc1)Nc1nc2ccc(Cl)cc2c2nc(-c3ccco3)nn12	x	x	x	7%[59 µM]	x	x
Cn1c(/N=C/c2ccccc2[N+](=O)[O-])nc2ccccc21	-2	32%	8%	79µM*	-9	-9%
CN(C)c1ccc(N=Nc2ccccc2C(=O)OCC(=O)N2CCCC2)cc1	-30	u	40µM*	25µM*	u	56µM*
COc1ccc(CCN(C)C(=O)c2cc(-c3ccccc3)nc3ccccc23)cc1OC	7	25%	u	40µM*	-7	-9%
CCCCC(=O)N1C/C=C\C(c2ccc(OC)cc2)N(Cc2ccc(F)cc2)C(=O)C1C (centres undefined)	x	27%	x	x	x	-12%
CCN(Cc1nc2ccccc2c(=O)[nH]1)Cc1nc2cc(OC)c(OC)cc2c(=O)[nH]1	-18	30%	9%	20%[12.7 µM]	-18	11%
COc1ccccc1CC(=O)NCc1ccc2c(c1)OCO2	1	26%	-8%	-12%[12.7 µM]	14	-18%
COc1cc([N+](=O)[O-])cc(/C=C2/SC(=S)N(Cc3ccccc3)C2=O)c1O	x	u	14µM*	10µM*	-6	18µM*
CCOc1ccc(C2=Nc3ccc(Br)cc3C(c3ccc(N4CCOCC4)cc3)=NN2)cc1	-7	4%	-3%	45µM*	-27	-19%
